Test results: PubChem BioAssay AID951 (NMMLSC, 2007)
About 140 (0.074%) of roughly 190,000 compounds were called active. Rule as the data show it: active = inhibition above about 40%. Many of the other results were omitted from the sample, so actives are more common in it than they were.

Molecular target: Bcl-2-like protein 10 (Homo sapiens) (UniProt Q9HD36)
Assay: inhibitors of Bim-Bcl-B binding, primary screen, biochemical, multiplexed, human Bcl-2 family (AID 951);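 also: 0% = tracer peptide without compound and 100% = reference inhibitor peptide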
Details: bead-based flow cytometry, Bim peptide-Bcl-B binding; at 10 µM; stronger effect = higher value

Chain of Bcl-2-like protein 10 (Homo sapiens) (Q9HD36 whole entry, looked up): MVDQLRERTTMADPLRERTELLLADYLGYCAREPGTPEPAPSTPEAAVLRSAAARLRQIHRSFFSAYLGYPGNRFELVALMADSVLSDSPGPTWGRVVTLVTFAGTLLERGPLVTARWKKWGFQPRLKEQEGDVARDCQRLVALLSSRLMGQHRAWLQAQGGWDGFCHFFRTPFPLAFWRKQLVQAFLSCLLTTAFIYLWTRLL

inhibition, inactive:
COc1ccc(C2OCC3(CO2)SC(=O)NC3=O)cc1OC (centres undefined) -1%, CC(NC(=O)c1cccc2ccccc12)c1ccc2c(c1)CCCC2 (centres undefined) 6%, Cc1ccn(-c2cccc(-n3ccc(C)n3)n2)n1 0%, Cc1cc(C)n(CC(=O)Nc2ccc([N+](=O)[O-])cc2)n1 0%, CC(=O)C1C(c2ccc(Cl)cc2)c2c(n[nH]c2C)CC1(C)O (centres undefined) -4%, CCOc1cc(NC(=O)CCl)c(OCC)cc1NC(C)=O -4%, CCC1(CC)NC(=O)N(Cc2nc3ccccc3s2)C1=O -3%, CC(=O)Nc1cccc([N+](=O)[O-])c1 -4%, CC(C)(C)NC(=O)COC(=O)c1cc(Cl)ccc1[N+](=O)[O-] 0%, CCCCN1C(=O)c2ccc(C(=O)Nc3ccc(S(=O)(=O)N(C)C)cc3)cc2C1=O 0%, Cc1c(C(=O)NC(=S)NCc2cccnc2)oc2ccccc12 -9%, CN1CCN(CCNC(=O)Nc2ccc([N+](=O)[O-])cc2)CC1 -5%, CCOc1ccc2nc(NC(=O)c3cc([N+](=O)[O-])ccc3N3CCOCC3)sc2c1 -3%, CCNC(=O)COC(=O)CCNC(=O)c1cccc(C)c1 -4%, COc1cc(C2/C(=C(\O)c3ccc4c(c3)CC(C)O4)C(=O)C(=O)N2Cc2ccco2)ccc1O (centres undefined) 1%, Cc1ccc(NC(=O)O/N=C/c2cccc([N+](=O)[O-])c2)cc1 0%, COc1ccccc1N1CCN(CC(=O)NC(=O)NCc2ccco2)CC1 -9%, O=C(COC(=O)[C@H](Cc1ccccc1)NC(=O)c1cccs1)Nc1cc(F)ccc1F -14%, CCOC(=O)c1c(-c2cccc(N)c2)cn2ccccc12 17%, CC1(C)CC(N(Cc2ccccc2)C(=O)Cc2ccccc2)CCO1 (centres undefined) -3%, COc1ccc(C(=O)Nc2sc(C)c(C)c2CN2CCOCC2)cc1 -7%, CC(Cc1cccs1)NC(=O)c1cccc(Cl)c1 (centres undefined) -4%, Cc1ccc(Nc2nc(CSc3nnc(-c4ccncc4)n3-c3ccccc3C)cs2)cc1 -11%, Cc1cccc(C(=O)N2CCC(c3nc4ccccc4s3)CC2)c1 -2%, COC(=O)c1onc(-c2c(OC)cc(OC)cc2OC)c1C(=O)OC -1%, CS(=O)(=O)Nc1cccc(-c2cn3ccccc3n2)c1 -2%, COc1ccc(C(=O)NCC(=O)N/N=C/c2ccc([N+](=O)[O-])s2)cc1OC -2%, COc1ccc(C2CC(c3ccccc3)=NN2C(=O)COC(=O)COc2ccccc2)cc1 (centres undefined) -5%, Cc1cc(C)n(-c2ccc3nncn3n2)n1 2%, COc1cc(NC(=O)c2ccc3c(c2)OCO3)ccc1NC(=O)c1cccs1 2%, Nc1nnnn1CC(=O)N/N=C/c1ccc(-c2cccc(Cl)c2)o1 -4%, CSCc1cc(N2CCOCC2)nc(SCc2ccc(Cl)cc2Cl)n1 -11%, Fc1ccccc1N=C1Nc2cccc3cccc1c23 -4%, O=C(COc1ccccc1[N+](=O)[O-])NC1CC1 -4%, CC1CCCC(NC(=O)COC(=O)[C@@H]2CC(O)CN2S(=O)(=O)c2ccc3c(c2)OCCO3)C1C (some centres undefined) -1%, CSc1ccc(/C=N/N2CCN(Cc3ccccc3Cl)CC2)cc1 -8%, CN(C)c1ccc(/C=N/N(Cc2ccccc2)c2ccccc2)cc1 -3%, O=C(NCCCn1ccnc1)C(=O)c1cn(CC(=O)N2CCCCCC2)c2ccccc12 0%, CCOC(=O)C(C)Oc1cccc2c(=O)n(CC(=O)NCCc3ccc(OC)c(OC)c3)ccc12 (centres undefined) -3%, CCOc1cc(N2CCOCC2)c(OCC)cc1NC(=O)c1cc(C)nc2ccccc12 -6%, CNC(=O)C(=O)N/N=C/c1ccccn1 2%, Cc1cc(Cl)c(S(=O)(=O)NCCC(=O)O)cc1OCC(N)=O -7%, CC(=O)NS(=O)(=O)c1ccc(NC(=S)NC(=O)C(C)(C)C)cc1 -4%, Cn1c(-c2sccc2OCc2cccc(C(F)(F)F)c2)n[nH]c1=S -24%, OCCNCCOc1ccc(Cl)c(Cl)c1 -5%, O=C(COC(=O)CNC(=O)c1ccccc1F)NCC(F)(F)F -5%, NC(=O)c1ccccc1N=Cc1ccc2ccccc2c1 -4%, O=C(Nc1ccc(Br)cn1)c1ccc([N+](=O)[O-])cc1Cl -6%, C=CCn1c(SCC(N)=O)nnc1-c1cc2c(s1)CCC(CC)C2 (centres undefined) -12%, CCN(CCn1cccn1)Cc1cn[nH]c1-c1ccc(OC)cc1F -4%, CCOc1cc(NC(=S)NCCCOC)c(OCC)cc1NC(=O)c1ccco1 -11%, CCN(CC)CCNC(=O)c1ccc(NS(=O)(=O)c2ccc3c(c2)OCCO3)cc1 0%, O=C(CCC1CCCN(Cc2ccc(O)c(Cl)c2)C1)NCc1ccccc1F (centres undefined) -1%, CCOc1ccc(NC(=O)CN(C)CC(=O)NC(C)c2ccccc2)cc1OCC (centres undefined) -4%
